Source: PubChem BioAssay
This is a sample that favours compounds with a hit; in the whole collection about 0.71% have one here.
CD11b adhes inh: inhibitors of human CD11b/CD18 binding to fibrinogen. P05107+P11215. K562 CD11b/CD18 adhesion to fibrinogen, ATPlite luminescence; Mn2+ added to activate the integrin. inhibition, % at 10 µM. actives 0.54% (n = 93,000);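 active = primary inhibition of 50% or more at 10 µM, then 40% or more on retest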
Target sequence (P05107 whole entry, looked up, other chains not shown): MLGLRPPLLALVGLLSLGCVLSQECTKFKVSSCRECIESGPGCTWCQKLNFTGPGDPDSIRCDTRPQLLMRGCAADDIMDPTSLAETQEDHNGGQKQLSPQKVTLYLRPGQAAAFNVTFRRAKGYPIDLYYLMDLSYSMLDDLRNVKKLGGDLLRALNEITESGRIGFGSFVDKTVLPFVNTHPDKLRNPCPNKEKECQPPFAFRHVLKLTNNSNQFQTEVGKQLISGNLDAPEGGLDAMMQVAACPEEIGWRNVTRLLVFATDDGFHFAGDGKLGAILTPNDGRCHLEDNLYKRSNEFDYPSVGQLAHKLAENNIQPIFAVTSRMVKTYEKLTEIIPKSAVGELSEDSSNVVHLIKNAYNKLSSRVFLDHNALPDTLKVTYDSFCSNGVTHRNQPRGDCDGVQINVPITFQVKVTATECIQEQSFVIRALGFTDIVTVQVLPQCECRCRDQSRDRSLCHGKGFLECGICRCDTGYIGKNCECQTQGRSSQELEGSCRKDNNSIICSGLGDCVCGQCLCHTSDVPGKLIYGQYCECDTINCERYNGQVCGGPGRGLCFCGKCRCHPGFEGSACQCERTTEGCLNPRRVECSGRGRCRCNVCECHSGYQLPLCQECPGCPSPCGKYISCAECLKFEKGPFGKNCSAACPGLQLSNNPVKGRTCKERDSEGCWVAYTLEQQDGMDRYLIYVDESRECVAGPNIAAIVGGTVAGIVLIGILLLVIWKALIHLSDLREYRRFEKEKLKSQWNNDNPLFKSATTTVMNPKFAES
CD11b adhes enh: enhancers of human CD11b/CD18 binding to fibrinogen | K562 CD11b/CD18 adhesion to fibrinogen, ATPlite luminescence | P05107+P11215 | actives 0.07% (n = 93,000) | AID 1499 | activation, % at 10 µM;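 active = 10 µM primary screen giving 50% or more activity, confirmed by 40% or more on retest at that dose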
Phagocytosis inh: blocks phagocytosis by macrophages; actives 0.07% (n = 110,000); J774A.1 macrophage IgG-bead phagocytosis, imaging; inhibition, % at 5 µM;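 active = inhibition above the mean of the plate negative controls plus 5 SD, cut at about 13% in these data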;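 also: phagocytic index as fraction of beads internalized from green versus red external bead signal; plate controls were DMSO negative control for no effect and cytochalasin-D positive control for full effect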
sdo1 growth: compounds rescuing growth of sdo1-depleted yeast, bone marrow failure model | S. cerevisiae sdo1-depleted JHY4D growth rescue, OD600 30 h; stronger effect = higher value; pdr5 snq2 efflux-pump mutant strain | z-score at 10 µM | actives 0.21% (n = 140,000) | AID 817;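 active = z-score above 3 at both the 24 hr and the 30 hr optical density reads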;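 also: z-score against mean and SD of all compound wells on the same plate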
Starred values were filed as active, the others as inactive; . = not tested or not shown; [ ] = remark or other dose.

SMILES | CD11b adhes inh | CD11b adhes enh | Phagocytosis inh | sdo1 growth
N#C/C(=C\c1ccc(O)c(O)c1)S(=O)(=O)c1ccccc1 | 81.8* | -8.2 | 4.7 | -0.1
Cc1[nH]c2ccccc2c1/C=C(\C#N)S(=O)(=O)c1ccccc1 | -36.2 | 0.2 | -0.6 | 1.63
COc1cc(/C=C2/SC(=S)NC2=O)ccc1OS(=O)(=O)c1ccc(C)cc1 | 91.9* | -4.7 | -4.5 | -0.73
CCOC(=O)C(NC(=O)c1cccc(Cl)c1)(OCc1ccccc1)C(F)(F)F (centres undefined) | . | . | -5.2 | -0.62
O=C(NCC(c1cccs1)N1CCOCC1)c1ccccc1NS(=O)(=O)c1cccc([N+](=O)[O-])c1 (centres undefined) | 70.9 | -5.3 | . | 0.1
CCOC(=O)N1CCC(Nc2nc3ccccc3nc2NS(=O)(=O)c2ccc(Cl)cc2)CC1 | 91.5* | 0.0 | -1.0 | 0.07
Cc1ccc(C(=O)/C=C/Nc2cccc(O)c2)cc1 | 91.3* | -11.1 | 0.5 | -0.45
CC(=O)/C(=C/c1ccc(N(C)C)cc1)C(=O)c1ccccc1 | . | . | 25.8*[artifact] | -1.03
Cc1cc(=O)[nH]c(SCC(=O)Nc2ccc(Br)cc2)c1C#N | 93.4* | -6.4 | . | 0.36
COc1ccc(C/C(O)=C(\C#N)c2nc3ccccc3s2)cc1 | 104.1* | -11.2 | -1.3 | -0.24
Cc1cc(C(=O)CSc2nnc(-c3ccco3)o2)c(C)n1-c1ccc2c(c1)OCCO2 | 86.9* | 4.4 | -0.3 | -0.54
Cc1cc(C(=O)N/N=C/c2cc(Cl)cc([N+](=O)[O-])c2O)c2ccccc2n1 | . | . | -10.6 | 0.33
CCOC(=O)c1c(NC(=O)CSc2nnnn2-c2ccc(OC)cc2)sc(C)c1C | 63.4* | -6.3 | 2.4 | -1.27
O=C(NCC(c1cccs1)N1CCOCC1)c1ccccc1NS(=O)(=O)c1ccc(Cl)cc1 (centres undefined) | 79.2* | -6.1 | 3.0 | -0.23
CCOC(=O)c1ccc(NC(=O)c2ccc(C)c(S(=O)(=O)N3CCOCC3)c2)cc1 | 83.9* | -8.0 | 0.2 | -1.04
CCOc1ccccc1OCCNC1CCCC1 | . | . | -1.5 | 0.32
CSc1nc(C)c(Cl)c(C)c1C#N | -2.8 | -4.4 | -3.2 | -0.26
N#CC1=C(N)NC(SCc2ccc(F)cc2)=C(C#N)C12CCCCC2 | 77.3* | -5.7 | -0.5 | -1.86
O=C(/C=C/Nc1cccc(O)c1)c1ccccc1 | 69.2* | -2.2 | 0.9 | -0.16
O=C(NCC(c1cccs1)N1CCOCC1)c1ccccc1NS(=O)(=O)c1cc([N+](=O)[O-])ccc1Cl (centres undefined) | 84.6* | -8.6 | -2.2 | -0.08
CCOCCCNC(=O)C(C)NS(=O)(=O)c1ccc(C)cc1 (centres undefined) | -14.1 | -1.1 | -0.9 | 0.42
C=CCNc1nc2c(c(=O)n(C)c(=O)n2C)n1CCCCCC | 67.6* | -3.6 | 0.5 | -1.11
CCCCCCCCNc1ncnc2ccccc12 | 101.0* | -10.5 | -1.0 | -1.67
CC(=O)c1cccc(N/C=C\C(=O)c2ccc(C)cc2)c1 | . | . | -2.3 | 0.06
CCn1c(SCC(=O)c2ccc3c(c2)Cc2ccccc2-3)nnc1-c1ccc(N)cc1 | 1.2 | 91.8* | 5.7 | -1.73
SMILES | CD11b adhes inh | CD11b adhes enh | Phagocytosis inh | sdo1 growth
Cc1nc(C)c(CC(=O)N/N=C/c2ccc(O)cc2)c(=O)[nH]1 | . | . | -4.1 | 0.14
OC1(c2ccc(F)cc2)CCN(Cc2nnnn2Cc2cccs2)CC1 | -14.9 | 4.6 | -1.0 | 0.37
Fc1cccc(NC(=S)NCCc2ccccc2)c1 | . | . | -5.3 | -0.27
c1ccc2c(c1)OCC(CNc1ncnc3sccc13)O2 (centres undefined) | 99.9* | -7.5 | -4.8 | 0.44
O=C(NCC(c1cccs1)N1CCOCC1)c1ccccc1NS(=O)(=O)c1ccc(Cl)c([N+](=O)[O-])c1 (centres undefined) | 101.4* | -9.6 | -4.3 | -0.03
COc1cc(NC(=S)N2CCN(C(=O)C3CCCO3)CC2)c(OC)cc1Cl (centres undefined) | . | . | -3.9 | 1.23
CCCCNC(=O)C(c1ccc(-c2ccccc2)cc1)N(CCN1CCOCC1)C(=O)CCCCCN1C(=O)NC(c2ccc([N+](=O)[O-])cc2)C(C(=O)OCc2ccccc2)=C1C (centres undefined) | . | . | . | -0.23
Cc1nn(Cc2ccc(C(=O)NC(C)(C)C)o2)c(C)c1Br | 74.3* | -7.3 | -3.4 | -0.37
COC(=O)C(NC(=O)c1ccccc1)(Nc1cc(C)cc(C)n1)C(F)(F)F (centres undefined) | . | . | . | -0.69
CC[n+]1c(/C=C2\C=C(C)CC(C)C2)sc2ccccc21 (centres undefined) | 59.2* | -5.8 | -0.8 | -0.95
NC(=O)c1ncn([C@@H]2O[C@H](CO)[C@@H](O)[C@H]2O)c1O | . | . | . | 1.38
CCOC(=O)c1csc(NC(=O)CSc2nnnn2-c2ccc(OC)cc2)n1 | -7.3 | -4.6 | 1.9 | 0.37
CC[n+]1c(/C=C2\C=C(C)CC(C)(C)C2)sc2ccccc21 | 72.7* | -5.7 | -4.0 | -1.01
O=C(NCC(c1cccs1)N1CCOCC1)c1ccccc1NS(=O)(=O)c1ccc(Br)cc1 (centres undefined) | . | . | -3.2 | 0.16
CCOc1c(Cl)cc(C(=O)Nc2ccccc2C(=O)O)cc1Cl | 88.6* | -12.3 | 1.3 | -0.61
c1ccc(-n2ncc3c(N4CCCCC4)ncnc32)cc1 | 59.0* | -6.0 | -0.1 | -1.26
C=CCNS(=O)(=O)c1nc(C)c(Cl)c(C)c1C#N | 1.4 | -2.5 | 27.3* | 0.41
Cc1noc(C(=O)Nc2sc3c(c2C#N)CCC3)c1Cl | 58.3* | -5.0 | 1.4 | 1.28
COC(=O)c1ccc(CSc2nc3ccccc3[nH]2)o1 | . | . | . | -0.04
CC(=O)c1cccc(NC(=O)NCc2cccnc2)c1 | -3.4 | 4.9 | -0.6 | 1.25
N#C/C(=C(/O)CSc1ccccc1C(=O)O)c1nc2ccccc2s1 | -11.1 | -4.7 | 2.3 | 0.19
CCN(CCO)c1nc(SC)nc2c1sc1nc(-c3ccco3)c3c(c12)CCC3 | 1.4 | 116.6* | 0.6 | -0.12
O=C(NCc1cccnc1)Nc1cccc(NC(=O)NCc2cccnc2)c1 | 0.2 | -1.3 | 90.1* | 0.16
Cc1n[nH]c(C)c1Sc1ccccc1N=Cc1cc(Cl)cc([N+](=O)[O-])c1O | 57.3* | -5.5 | -0.8 | -0.03
CCn1c(SCC(=O)c2ccc(O)c(O)c2)nnc1-c1ccc(C)cc1 | 21.7 | -6.3 | -2.8 | 0.44
Cc1cc(NS(=O)(=O)c2ccc(Nc3nc(-c4sc(NC(=O)c5ccccc5)nc4C)cs3)cc2)no1 | 78.9* | -5.2 | -0.4 | -2.06
CCCc1ccc(Oc2c(-c3ccc(O)c(C)c3O)n[nH]c2C)cc1 | 28.6 | -8.4 | -1.5 | -2.58
Cc1ccc(S(=O)(=O)NC(C(=O)Oc2ccc3c(C(F)(F)F)cc(=O)oc3c2)c2ccccc2)cc1 (centres undefined) | 57.3* | -6.3 | 4.0 | -0.7
CN(C)S(=O)(=O)c1cccc(NC(=S)N/N=C/C(c2ccccc2)c2ccccc2)c1 | . | . | 5.7 | 0.21
Cc1ccc(SC/C(O)=C(\C#N)c2nc3ccccc3s2)cc1 | 101.1* | -10.2 | -4.7 | 0.01
